# Measured values: PubChem BioAssay (NCI)
# This is part of a sample that, as a whole, favours compounds with a hit. Of some 83,000 tested, about 20% had one in any assay.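 In brief: 96-well plates, 48 h treatment, single concentration, percent growth endpoint.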 A number with no mark means an inactive call. The source made the active and inactive calls. Rule for the calls: active = growth percent below 10; inactive = the rest.
# What was measured:
# Assay in all cases: NCI-60 one-dose screen, 48 h (100 = growth as untreated, 0 = no growth, -100 = all killed)
# Details in all cases: 10 µM unless noted
# NCI-H23 lung = test system: NCI-H23 lung
# NCI-H226 lung = test system: NCI-H226 lung
# NCI-H322M lung = test system: NCI-H322M lung
# HOP-62 NSCLC = test system: HOP-62 NSCLC
# NCI-H460 lung = test system: NCI-H460 lung
# HOP-92 NSCLC = test system: HOP-92 NSCLC
# NCI-H522 lung = test system: NCI-H522 lung
# A549/ATCC NSCLC = test system: A549/ATCC NSCLC
# 786-0 renal = test system: 786-0 renal
# COLO 205 colon = test system: COLO 205 colon
Compound,growth (NCI-H23 lung),growth (NCI-H226 lung),growth (NCI-H322M lung),growth (HOP-62 NSCLC),growth (NCI-H460 lung),growth (HOP-92 NSCLC),growth (NCI-H522 lung),growth (A549/ATCC NSCLC),growth (786-0 renal),growth (COLO 205 colon)
NC(=O)Nc1ccc2ncnc(Nc3cccc(O)c3)c2c1,100%,102%,83.5%,92.8%,108%,78%,102%,93.5%,92.6%,94.7%
COc1ccc(Nc2ncnc3c2sc2nc(C)cc(C)c23)cc1,111%,103%,102%,107%,97.9%,130%,99.9%,96%,93.9%,111%
COc1ccc(C2=CC(c3ccc(OC)cc3Br)N3C=CSC3=N2)cc1 (stereo not given),96.9%,66.6%,72.8%,75.6%,90.6%,77.4%,67.9%,41.8%,83.7%,80.3%
Fc1ccc(-c2nnc(N3CCOCC3)c3ccccc23)cc1,111%,97.2%,94.2%,97.1%,103%,103%,101%,102%,105%,89.6%
COc1ccc(/C=C(/C(=O)N2CCN(c3ccccc3)CC2)c2cc(OC)c(OC)c(OC)c2)cc1N,39.4%,40.5%,49.8%,30.4%,6.98% (active),92.2%,3.2% (active),24%,25.7%,-21.2% (active)
O=C(/C=C/c1cn(-c2ccccc2)nc1-c1cccc(Nc2ccnc3cc(Cl)ccc23)c1)c1ccc2c(c1)OCO2,101%,99.1%,86.2%,107%,102%,88.1%,127%,93.4%,99.8%,102%
Cc1ccc(NC(=O)c2[nH]c(SCCN(C)C)nc2-c2ccc(F)cc2)cc1Nc1ccc2ncn(C)c(=O)c2c1,42.1%,63.9%,67%,58.5%,56.3%,38.7%,69.5%,40.3%,72.8%,14.5%
C=CCn1c(C)nc2cc(Nc3nc(N4CCOCC4)nc4nc[nH]c34)ccc21,106%,88.6%,88.3%,67.8%,94.1%,4.17% (active),88.2%,95.1%,63.1%,97.9%
CCNC(=S)N(Cc1ccccc1)Cc1ccccc1,110%,114%,104%,94.5%,131%,76.7%,88.1%,98.4%,107%,132%
CC(C)NC(=O)OCC#CCOC(=O)NC(C)C,99.6%,106%,86.8%,104%,108%,105%,89.1%,96.7%,102%,106%
CCOC(=O)c1ccccc1SC(C[N+](=O)[O-])c1ccccc1 (stereo not given),99.1%,86.2%,116%,118%,107%,90.5%,88.8%,78.7%,98.7%,102%
CC(=O)c1cccc(Nc2ncnc3ccc(NC(=O)c4ccco4)cc23)c1,88.7%,87.6%,102%,113%,96.1%,71.7%,83.3%,90.4%,89.5%,98.5%
COC1CC(N)C2OC(c3ccccc3)OCC2O1 (stereo not given),103%,104%,107%,114%,103%,136%,98.7%,97.9%,103%,113%
COc1ccc(/C(=C\c2cc(OC)c(OC)c(OC)c2)C(=O)N2CCNCC2)cc1,102%,94%,99.2%,97.4%,105%,94%,79.1%,90.4%,103%,113%
N#CC1=C(N)Oc2nc[nH]c(=O)c2C1c1cccs1 (stereo not given),110%,89%,105%,105%,106%,102%,97.6%,95.7%,103%,106%
Cc1cc(C#Cc2ccccc2)ccc1-n1c(/C=C/c2ccc(F)cc2)nc2ccccc2c1=O,71.5%,84.7%,87.5%,122%,63.6%,39.2%,64.1%,68.5%,80.4%,53.3%
COc1ccc(/C=C/C(=O)c2ccc(NC(=O)CSc3nnc(-c4ccc(Cl)cc4)n3-c3ccccc3)cc2)cc1,92.4%,104%,106%,103%,104%,107%,84.6%,74%,98%,106%
O=C1/C(=C\c2cccn2C(=O)c2ccccc2)c2ccccc2N1c1c(Cl)cccc1Cl,75.3%,70.1%,93.7%,99.3%,94.8%,81.5%,70.5%,77.3%,94%,98%
OC(c1cc(-c2ccc(C(F)(F)F)cc2)nc(-c2ccc(C(F)(F)F)cc2)c1)C1CCCCN1 (stereo not given),-60.2% (active),-71.2% (active),-79.5% (active),-86.9% (active),-67.7% (active),-81.9% (active),-78.7% (active),-84.4% (active),-75.4% (active),-79.6% (active)
O=C(NNC(=S)Nc1ccccc1)c1ccc(Nc2ncnc3c2cnn3-c2cccc(Br)c2)cc1,99.8%,94.3%,95.5%,88%,112%,93.5%,88.6%,112%,105%,103%
COc1ccccc1/C=N\NC(=S)Nc1ccc(F)cc1,72.5%,90.9%,96%,79.8%,80.5%,71%,38.1%,68%,93.6%,91.9%
Cc1cc(C)c2c(n1)sc1c(Nc3ccc(OCc4ccccc4)cc3)ncnc12,101%,96.2%,92.8%,101%,98.8%,88.2%,90.1%,101%,97.8%,111%
Cc1cc(NC(=O)C2c3ccccc3C(=O)N(CC(C)C)C2c2cccs2)no1 (stereo not given),47.6%,103%,107%,43.8%,69.1%,-0.868% (active),-66.5% (active),35.3%,-32.6% (active),-83.9% (active)
N#Cc1ccc(NC(=O)Nc2nc3ccc(OC(F)(F)F)cc3s2)cc1,-22.1% (active),12.7%,4% (active),3.68% (active),-3.29% (active),-13.1% (active),-33.5% (active),3.01% (active),-12.6% (active),-90.1% (active)
C[C@@H](C[C@H](CC1CC1)c1ccccc1)c1ccc2ccccc2c1,100%,109%,101%,104%,100%,102%,95.2%,98.2%,101%,109%
